Screening data: PubChem BioAssay, several laboratories
An excerpt weighted towards active compounds, which were near 0.29% of everything screened.
Vc quorum ag: inducers of Vibrio cholerae quorum light production without autoinducers, primary screen, BH1578 luxS cqsA deficient, single point. V. cholerae BH1578 lux reporter, luminescence, 6 h. actives 0.16% (n = 350,000). activation, % at 18.7 µM; in the data active = activation mostly above about 9.7%, no sharp cut-off
Mtb hypoxia inh: PubChem AID 1159583; M. tuberculosis hypoxia-regulated fluorescent reporter, fluorescence; fluorescence inhibition, % (no concentration beside the values); actives 0.1% (n = 300,000); in the data active = fluorescence inhibition mostly above about 23%, no sharp cut-off; inactive = mostly below about 17%
Y pestis TopoI: Yersinia pestis topoisomerase I inhibitors, primary screen, biochemical, cleavage product accumulation, plate reader, single point; actives 0.064% (n = 360,000); activity, % at 10 µM; AID 504884, 2011; Y. pestis Topo-I cleavage product accumulation; in the data active = activity above about 50%, passing the limit was not always enough
* = called active by the depositor; i = inactive; x = no result shown; + = active, no number.

SMILES | Vc quorum ag | Mtb hypoxia inh | Y pestis TopoI
Cc1cc(C)n(C(=O)c2cc3ccccc3c(=O)o2)n1 | 16.7* | 4.7 | -0.6
COC(=O)C1=CN(C)C=C(C(=O)OC)C1c1ccsc1 | 16.7* | 5.7 | -6.7
CCOC(=O)Cc1csc(SCC(=O)Nc2cccc(Cl)c2)n1 | 0.6 | x | 4.9
COc1ccc(-c2nc3c(c(=O)[nH]c(=O)n3Cc3ccccc3)n2C)cc1 | -1.1 | 6.1 | 9.4
O/N=C1\CCCc2c1nc(-c1ccccc1F)n2O | -0.6 | x | -6.2
O=C(CNC(=O)c1ccco1)OC(C(=O)c1ccccc1)c1ccccc1 (configuration not stated) | i | x | -1.0
CCOC(=O)CSc1nc2cc(OCC)ccc2cc1C#N | 1.6 | 13.5 | 4.6
CCOc1ccc2cc(S(=O)(=O)N3CCOCC3)ccc2c1 | 73.8* | x | 0.8
CN(CC(=O)OCC(=O)NCc1ccccc1)S(=O)(=O)c1ccc(F)cc1 | -0.1 | 0.5 | -9.4
NC(=O)c1ccccc1NCC(=O)c1ccc(Cl)cc1 | -0.8 | 5.8 | 57.5*
CCOC(=O)CNc1c(-c2ccc(F)cc2)nc2cnccn12 | i | 18.7 | -6.2
COc1ccccc1-c1nnn(CC#N)n1 | 20.0* | 2.6 | 2.3
O=[N+]([O-])c1ccc(-c2nc(Cl)c3c(n2)CCCC3)o1 | 29.9* | x | -3.0
Cc1ccc(NC(=O)COC(=O)CCC2CCCC2)c(Br)c1 | -2.7 | 1.3 | 70.0*
O=C(Nc1ccccc1)c1ccc(CN2CCc3ccccc3C2)cc1 | -0.3 | -6.2 | 8.2
O=C(COC(=O)c1ccc(Cl)nc1)Nc1ccc(Cl)cc1 | -2.1 | 0.5 | -3.6
COC(=O)c1cccc(NC(=O)CC2C(=O)NCCN2C(=O)Nc2cc(C)cc(C)c2)c1 (configuration not stated) | 0.5 | 12.2 | 16.7
COc1ccc(/C=C2/SC(=S)N(CCC(=O)O)C2=O)cc1 | i | 5.0 | 2.3
CCN1C(=O)C(=O)N(CC(=O)N2CCN(c3ccccc3)CC2)C1=O | i | -4.0 | 1.3
CCOC(=O)Cn1c(S(=O)(=O)Cc2ccc(F)cc2)nc(-c2ccccc2)c1-c1ccccc1 | -0.2 | 0.7 | 52.0*
COc1ccc(OC)c(NC(=O)C2=C(C)Nc3ncnn3C2c2cccs2)c1 (configuration not stated) | + | 16.1 | -2.4
O=C(COC(=O)c1ccc(F)cc1)NCCc1ccc(F)cc1 | -0.7 | -3.0 | 2.0
CCN(CC)C(=O)CSc1nnc(COc2ccc(OC)cc2)n1N | i | 4.3 | 4.1
CCn1nc(C)c(C=NNC(=O)Cn2cncn2)c1C | x | -8.7 | x
CCCNC(=O)c1cc2ccccc2c(=O)o1 | i | 11.2 | 2.7
SMILES | Vc quorum ag | Mtb hypoxia inh | Y pestis TopoI
CC1CN(C(=O)/C=C/c2ccc3c(c2)OCO3)CC(C)O1 (configuration not stated) | -0.4 | 91.1* | 0.5
CCN(CC)C(=O)CSc1nnc2nnc3cc(OC)ccc3n12 | -0.6 | 66.4* | -3.7
COc1ccc(Cl)cc1NC(=O)C(C)OC(=O)Cn1cc(C(F)(F)F)ccc1=O (configuration not stated) | i | 26.5* | -11.3
Cc1ccccc1S(=O)(=O)c1c(C)cc(C)n(C(C)C)c1=O | 0.3 | -0.1 | -4.8
O=C1c2ccccc2C(=O)N1CC(O)CNc1ccc(Br)cc1 (configuration not stated) | -1.0 | 0.6 | -4.2
CCOC(=O)c1cc(C)sc1N=CC1C(=O)CCCC1=O | x | 0.6 | x
C=CCn1cc(C=NN2C(=O)C3C4C=CC(C4)C3C2=O)c2ccccc21 (configuration not stated) | x | -3.2 | x
Cc1cccc(OCCn2nc(C(=O)O)c3ccccc3c2=O)c1 | i | x | 41.6
Cc1ccc(NC(=O)c2ccc(Cl)c(S(=O)(=O)NCc3ccco3)c2)c(O)c1 | -7.1 | -7.3 | -12.8
CSCCC(NC(=O)c1ccco1)C(=O)N1CCN(C(c2ccccc2)c2ccccc2)CC1 (configuration not stated) | -0.5 | 0.6 | 4.1
COc1ccccc1CNC(c1ccccc1)c1ccccc1 | i | -1.7 | 28.3
CC1CCCN(C(=O)CSc2nnc(-c3ccc(O)cc3)o2)C1 (configuration not stated) | i | 17.6 | 3.5
CCCCCOC(=O)Nc1nnc(CCCCC)s1 | i | 5.1 | 7.6
CCCCCC(=O)Nc1cccc(C2=NOC3(C2)CC(C(N)=O)N(C(=O)C2(C)CC2)C3)c1 (configuration not stated) | x | 4.6 | x
COc1ccc(CNC(=O)CN(Cc2ccc(C)cc2)S(=O)(=O)c2ccc(Cl)cc2)cc1 | -0.3 | 7.4 | 51.5*
Cn1c(=O)c2c(nc(NN=Cc3ccc(OC(=O)c4ccco4)cc3)n2Cc2ccccc2Cl)n(C)c1=O | x | -8.4 | x
O=C(CSc1nnc2n1CCCN2)c1ccc(Cl)cc1 | 31.8* | 13.5 | -0.8
CCCCCCc1nnc(NC(=O)OCC)s1 | -0.1 | 44.6* | -7.2
CS(=O)(=O)Nc1ccccc1C(=O)OCC(=O)N1CCC(c2ccccc2)=N1 | 0.6 | 33.0* | 19.1
Cc1ccc(-c2nnc(SCC#CCOC(=O)c3cccs3)o2)cc1 | i | 16.4 | 55.7*
CCCCN1CC(=O)N2C3c4cc(Cl)ccc4OCC3C(c3ccccc3)[C@]2(C)C1=O (some centres not stated) | x | 6.6 | x
CCOc1ccc(Oc2ccc(S(=O)(=O)N3CCOCC3)cc2N)cc1 | -1.5 | 17.0 | -0.2
O=C(C(=NNc1ccccc1)Sc1nnnn1-c1ccccc1)c1ccccc1 | x | -1.0 | x
COc1ccc(C=NNC(=O)c2c(C)nc3ccc(Cl)cn23)cc1OC | x | -10.0 | x
CSc1nnc(C(C)(C)C)c(=O)n1N=Cc1ccc(C(C)C)cc1 | x | 4.5 | x
SMILES | Vc quorum ag | Mtb hypoxia inh | Y pestis TopoI
CCNC(=S)NN=Cc1ccc(-c2ccccc2)o1 | x | 17.6 | x
COC(=O)C1=C(c2ccc(OC)c(OC)c2)CC2CCC1N2C(=O)N1CCc2cc(OC)c(OC)cc2C1 (configuration not stated) | x | 2.9 | x
O=C(CCCOc1ccccc1)Nc1cccc(S(=O)(=O)N2CCOCC2)c1 | i | -9.9 | 8.1
CSc1ccccc1NC(=O)COC(=O)c1ccccc1Cc1ccccc1 | -0.2 | 3.8 | 61.9*
CCOC(=O)C1C2COc3ccc(C)cc3C2N2C(=O)CN(Cc3ccc(OC)cc3)C(=O)[C@@]12C (some centres not stated) | x | 6.5 | x
Cc1cccc(C(=O)Nc2nnc(S(=O)(=O)N(C)Cc3ccco3)s2)c1 | -0.6 | -0.2 | -0.5
CN(CCOc1ccccc1)C(=O)c1cc(S(=O)(=O)N2CCOCC2)c(Cl)cc1Cl | i | x | -4.6
CC(C)C(=O)N1CCN(c2nc(-c3ccc(Cl)cc3)cs2)CC1 | i | 6.8 | 52.5*
CC1=CC(C)C(c2ccc(C(F)(F)F)cc2)OC1=O (configuration not stated) | x | 9.5 | x
